Results taken from publication PMC4336329 (PLoS ONE, 2015).
Hit rate of the full screen: of about 310,000 compounds, about 2,200 (0.71%) showed an effect of 50% or more. Effects have a minus sign here. The entries come from a sample that favours strong results as a whole.

These compounds were tested against human ether-à-go-go-related gene (hERG) potassium channel (human, UniProt Q12809) (assay: primary screen, population patch clamp on CHO cells stably expressing hERG; higher = less effect of the substance).
Chain of human ether-à-go-go-related gene (hERG) potassium channel (Q12809 whole entry, looked up): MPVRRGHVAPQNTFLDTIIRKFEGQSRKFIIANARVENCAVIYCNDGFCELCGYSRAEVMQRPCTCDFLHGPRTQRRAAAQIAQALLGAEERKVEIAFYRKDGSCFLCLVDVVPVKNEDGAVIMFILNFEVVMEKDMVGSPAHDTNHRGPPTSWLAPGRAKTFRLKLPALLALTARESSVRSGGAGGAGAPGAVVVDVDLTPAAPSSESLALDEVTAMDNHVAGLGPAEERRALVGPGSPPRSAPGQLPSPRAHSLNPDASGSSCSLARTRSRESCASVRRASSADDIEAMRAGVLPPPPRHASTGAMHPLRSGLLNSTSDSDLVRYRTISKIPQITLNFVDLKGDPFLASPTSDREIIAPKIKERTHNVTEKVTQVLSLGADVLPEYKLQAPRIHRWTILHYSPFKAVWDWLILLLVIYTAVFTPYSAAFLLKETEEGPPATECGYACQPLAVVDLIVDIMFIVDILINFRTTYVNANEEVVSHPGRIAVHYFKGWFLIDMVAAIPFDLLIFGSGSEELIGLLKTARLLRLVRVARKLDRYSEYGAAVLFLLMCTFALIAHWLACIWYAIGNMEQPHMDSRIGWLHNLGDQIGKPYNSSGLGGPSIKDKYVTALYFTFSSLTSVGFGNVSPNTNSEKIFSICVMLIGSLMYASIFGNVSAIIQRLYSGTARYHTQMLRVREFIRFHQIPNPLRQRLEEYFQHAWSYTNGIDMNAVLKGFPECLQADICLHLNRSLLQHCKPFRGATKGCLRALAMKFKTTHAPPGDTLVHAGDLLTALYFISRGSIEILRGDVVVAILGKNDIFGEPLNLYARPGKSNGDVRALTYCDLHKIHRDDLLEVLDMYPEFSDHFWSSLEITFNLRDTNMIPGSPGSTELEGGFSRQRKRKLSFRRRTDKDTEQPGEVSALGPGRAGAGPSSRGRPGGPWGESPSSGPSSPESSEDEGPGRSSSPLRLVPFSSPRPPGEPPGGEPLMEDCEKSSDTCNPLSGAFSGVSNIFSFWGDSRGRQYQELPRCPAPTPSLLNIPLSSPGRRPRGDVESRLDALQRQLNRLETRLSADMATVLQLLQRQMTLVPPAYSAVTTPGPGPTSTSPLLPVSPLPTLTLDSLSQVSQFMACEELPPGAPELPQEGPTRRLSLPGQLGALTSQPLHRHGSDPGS

| SMILES | hERG current change (%, negative = inhibition) at 1uM |
| --- | --- |
| C=CCNC(=O)C1CCN(c2cc(C)nc(-c3ccccc3)n2)CC1 | -12.2% |
| Cc1cc(NCCCN2CCOCC2)n2c(nc3ccccc32)c1C#N | -0.298% |
| Cc1ccc(C(=O)c2c3ccc(C(F)(F)F)cc3[n+]([O-])n2CCC(N)=O)cc1 | -28.8% |
| Cc1ccc(CN2C3CCCC2CC(NC(=O)Nc2cccc(F)c2)C3)cc1 (stereo not drawn) | -85.2% |
| O=C(/C(=N\O)n1cncn1)c1ccc(Cl)cc1Cl | 15.2% |
| COc1ccc(-c2[nH]ncc2CN2CCC(OCc3ccccc3)CC2)c(F)c1 | -64.5% |
| C/C(N)=C(/C#N)C(=O)COC(=O)CCSc1ccccc1Cl | 12.1% |
| COc1cccc(CN2CCN(Cc3cccc4nonc34)CC2CCO)c1 (stereo not drawn) | -24% |
| COCCOc1ccc(C(F)(F)F)cc1NC(=O)c1ccccc1 | -2.95% |
| O=C(Cc1ccc(Cl)cc1)NCC(=O)N1CCCCCC1 | 4.89% |
| COc1cccc(CCNC(=O)c2ccc(C#N)cc2)c1 | 8.19% |
| OCCC1CN(Cc2cccc(-n3cccn3)c2)CCN1Cc1ccccc1 (stereo not drawn) | -13.4% |
| CCOC(=O)C1(Cc2ccc(Cl)cc2)CCN(CCCn2cccn2)CC1 | -77% |
| O=C(Nc1ccccc1N1CCN(C(=O)c2ccc(Cl)cc2)CC1)c1cccnc1 | -77% |
| COc1cc(CN2CCC(n3nccc3NC(=O)C3CC3)CC2)cc(OC)c1 | -29.5% |
| CCN(CC)CCCNC(=O)c1c(O)c2ccccc2n(Cc2ccccc2)c1=O.Cl | -12.3% |
| N=c1c(C(=O)NCCN2CCOCC2)cc2c(=O)n3ccccc3nc2n1Cc1ccc(F)cc1 | -19.2% |
| COc1ccc(OC)c(CN2CCN(Cc3cc(=O)oc4cc(O)ccc34)CC2)c1 | -67% |
| Cl.O=C(c1ccccc1)c1coc2ccc(O)c(CN3CCOCC3)c12 | -21% |
| Cc1ccc(NC(=O)CSc2sc3c(O)cc(=O)[nH]c3c2C#N)cc1C | 0.874% |
| CCOC(=O)C1=C(C)NC(C)=C(C(=O)OCC)C1c1ccc(Br)o1 | 9.3% |

| SMILES | hERG current change (%, negative = inhibition) at 1uM |
| --- | --- |
| Cc1ccccc1NC(=O)CN1CCN(Cc2ccccc2)CC1 | 1.75% |
| COc1ccc(NC(=O)CN2CCN(CC(=O)Nc3ccccc3Cl)CC2)cc1 | -79.3% |
| COc1ccc(C(=O)C2CCCN(C3CSCCSC3)C2)c(OC)c1 (stereo not drawn) | -4.62% |
| COC(=O)c1ccc(Cn2cnc3c(cnn3-c3ccc(C)c(C)c3)c2=O)o1 | 7.86% |
| CC(=O)Nc1ccc(CN2CCC(n3nccc3NC(=O)CCc3ccccc3)CC2)cc1 | 11.7% |
| COc1ccc(C(=O)Nc2ccc(C(=O)N3CCOCC3)cc2)cc1OC | 11.3% |
| Cc1ccc(CCC(=O)Nc2ccccc2F)s1 | 4.84% |
| CCN1CCCC1CNc1ncnc2c1[nH]c1ccc(F)cc12 (stereo not drawn) | -81.4% |
| O=C(NCc1ccncc1)/C(=C/c1cccc([N+](=O)[O-])c1)NC(=O)c1ccccc1 | -31.2% |
| Clc1ccc(-c2nnc(NC3=NCCCCC3)o2)cc1 | 10% |
| CCOc1cc(NC(=S)NCCCN2CCOCC2)c(OCC)cc1NC(=O)c1ccccc1 | 16.1% |
| CCN1C(=O)C(CC(=O)Nc2ccc(F)cc2)N(CCCN2CCN(c3ccc(F)cc3)CC2)C1=S (stereo not drawn) | 0.806% |
| CCNc1nc(SCC(=O)OC)nc(N(C)C)n1 | -1.18% |
| CCOc1ccc(S(=O)(=O)N2CCC(C(=O)N3CCN(c4ccccc4F)CC3)CC2)cc1C | -1.32% |
| COc1cccc(OC)c1OCCCCN1CCCC1 | 4.67% |
| CCOc1ccc(CN2CCN(Cc3cc4ccccc4o3)CC2CCO)cc1 (stereo not drawn) | -82% |
| O=C1N=C2SCCN2/C1=C\c1ccccc1Cl | 5.64% |
| CC(=O)N1CCN(c2nc(-c3ccco3)c3c(c2C#N)CC(C)(C)SC3)CC1 | 7.62% |
| N/C(=N\N=C\c1ccc(O)cc1O)N[N+](=O)[O-] | 8.72% |
| Cc1ccc2c(c1)N(C(=O)CCC(=O)NCc1cccnc1)CCO2 | -4.63% |
| O=C(c1cccs1)N1CCCC(N2CCN(c3cccc(C(F)(F)F)c3)CC2)C1 (stereo not drawn) | -8.83% |

| SMILES | hERG current change (%, negative = inhibition) at 1uM |
| --- | --- |
| Cc1cc(C)c2nc(N3CCC(C(=O)NCc4cccnc4)CC3)sc2c1 | -50.6% |
| CCOc1ccc(NC(=O)CN(C)C(=O)c2c(C)noc2C)cc1OCC | 9.87% |
| COc1cccc(N2CCN(CC(=O)Nc3ccc(SC(F)F)cc3)CC2)c1 | -27.7% |
| COc1ccc(Br)c(C(=O)OCC(=O)NC2CCCCCC2)c1 | -1.39% |
| Cc1ccc(S(=O)(=O)N(C)Cc2ccc(-c3nnc4n3CCC4)cc2)cc1 | 0.889% |
| CC(c1ccncn1)N(C)C(=O)c1ccc2oc(Cc3ccccc3)nc2c1 (stereo not drawn) | 9.8% |
| N#Cc1ccc(N2CCOCC2)nc1 | 1.37% |
| Cl.O=C(CN1CCN(C2CCCCC2)CC1)Nc1ccccc1-c1ccccc1 | -70% |
| COc1ccc2[nH]c(=O)c(C(c3nnnn3C3CCCC3)N(C)C3CCCCC3)cc2c1 (stereo not drawn) | -3.8% |
| Cc1ccc2occ(/C=C/C(=O)O)c(=O)c2c1 | 9.03% |
| COc1ccc(CCN2CC(C(=O)NCc3ccc(F)cc3)CC2=O)cc1OC (stereo not drawn) | 6.95% |
| COC(=O)c1cc(S(=O)(=O)Nc2cccc(S(N)(=O)=O)c2)oc1C | 8.79% |
| COc1ccccc1COCC(O)CNCC1(N2CCCCC2)CCCCC1.O=C(O)C(=O)O (stereo not drawn) | 0.206% |
| CCCn1c2ccccc2c2cnn(CC(=O)N3CCN(C4CCCCC4)CC3)c(=O)c21 | -68.5% |
| Cn1c(CCN2CCCCC2)nc2cc(NS(=O)(=O)c3ccc(Cl)cc3)ccc21 | -59.1% |
| COc1ccccc1N1CCN(C(=O)CSc2nnc3c4ccccc4nc(Cc4ccccc4)n23)CC1 | -1.26% |
| COc1ccccc1N1CCN(CCCC(=O)c2ccc(F)cc2)CC1 | -43.2% |
| COc1ccccc1-n1c(SC(C)C(=O)NCC2CCCO2)nc2cc(Cl)ccc2c1=O (stereo not drawn) | 12.1% |
| O=C(COc1ccc2c3c(c(=O)oc2c1)CCCC3)N1C[C@H]2C[C@@H](C1)c1cccc(=O)n1C2 | -6% |
| O=C(Oc1ccc2ccccc2c1)c1ccco1 | -0.657% |
| Cl.Nc1c2c(nc3ccccc13)CCCC2 | -12.6% |

| SMILES | hERG current change (%, negative = inhibition) at 1uM |
| --- | --- |
| OCCC1CN(Cc2ccc(Oc3ncccn3)cc2)CCN1Cc1ccc(F)c(F)c1 (stereo not drawn) | 8.89% |
| O=C(c1ccc(S(=O)(=O)c2cccc(Cl)c2)c([N+](=O)[O-])c1)N1CCN(Cc2ccccc2)CC1 | 15.8% |
| CCCC/C(O)=C/c1nc2ccccc2[nH]c1=O | 1.79% |
| O=C(Cc1ccccc1)N1CCN(C2CCCCCC2)CC1.O=C(O)C(=O)O | 4.29% |
| O=C(NCCCO)/C(=C/c1ccc(-c2cccc([N+](=O)[O-])c2)o1)NC(=O)c1ccccc1 | -4.53% |
| CCN1/C(=C/c2ccc3cc(C)ccc3[n+]2CC)Sc2ccc3sccc3c21.[I-] | 10.9% |
| C=CCn1c(SCC(=O)NNC(=O)Nc2cccc(Cl)c2)nnc1-c1ccccc1 | 6.04% |
| Cc1ccc(/C=C(\NC(=O)c2ccc(C)cc2)C(=O)NCCCn2ccnc2)cc1 | -87% |
| Cl.O=C(CN1C2=NCCCN2c2ccccc21)c1ccc(Cl)cc1Cl | -82.1% |
| Br.CC(C)(C)c1ccc(CN2C3=NCCCN3c3ccccc32)cc1 | -79.7% |
| COc1ccc(S(=O)(=O)N2CCN(C(=O)CN3C(=O)NC(C)(C)C3=O)CC2)cc1 | 14% |
| CCOC(=O)Cn1c2c(c(=N)c3ccccc31)CCC2.Cl | 12.7% |
| COC(=O)[C@H]1C[C@H](C(=O)O)[C@@H](C)C1(C)C | 9.34% |
| C=CCNC(=O)c1ccccc1NS(=O)(=O)c1ccc(SC)cc1 | 10.5% |
| Cc1ccc2cc(CN(CC3CCCO3)C(=S)Nc3ccccc3)c(=O)[nH]c2c1C (stereo not drawn) | 13.3% |
| CCC1CN(C(=O)N2CCC(C(=O)NCCc3ccccc3)CC2)c2ccccc2O1 (stereo not drawn) | 8.85% |
| COc1ccc(C(=O)N2CCN(c3ccc(F)cc3)CC2)cc1S(=O)(=O)NC1CC1 | -17.3% |
| O=C1N[C@@H](Cc2cn(S(=O)(=O)c3c(F)c(F)c(F)c(F)c3F)c3ccccc23)C(=O)N[C@H]1Cc1ccccc1 | 10.7% |
